For 38 compounds, outcome and AC50 results are on record in PubChem BioAssay (EPA / NIEHS).

The structures appear in SMILES notation. Records with an inconclusive call do not appear. Some structures have more than one record in an assay (separate samples or runs), and their calls can disagree. Active and inactive are the calls of the source. The calls were made as follows: active = hit-call score of the fitted dose curve at least 0.9, where 1 is the maximum; inconclusive = response in the unintended direction; inactive = score below 0.9.

Sequence of human Protein Tyrosine Phosphatase Non-receptor Type 2 (PTPN2), PTPN2 (gene 5771) (P17706 whole entry, looked up): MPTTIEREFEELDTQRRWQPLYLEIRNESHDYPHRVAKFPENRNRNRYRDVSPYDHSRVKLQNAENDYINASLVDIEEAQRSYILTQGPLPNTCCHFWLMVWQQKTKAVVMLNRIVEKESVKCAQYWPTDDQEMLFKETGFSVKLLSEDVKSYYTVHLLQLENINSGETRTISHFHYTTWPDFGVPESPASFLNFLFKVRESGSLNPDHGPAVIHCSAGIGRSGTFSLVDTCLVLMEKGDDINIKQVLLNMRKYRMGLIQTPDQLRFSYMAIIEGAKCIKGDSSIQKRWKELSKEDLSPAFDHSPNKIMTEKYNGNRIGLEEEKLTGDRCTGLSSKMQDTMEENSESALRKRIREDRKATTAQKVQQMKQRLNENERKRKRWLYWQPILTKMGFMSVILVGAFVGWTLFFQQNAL
Sequence of human Protein Tyrosine Phosphatase Receptor Type C (PTPRC), PTPRC (gene 5788) (P08575 whole entry, looked up): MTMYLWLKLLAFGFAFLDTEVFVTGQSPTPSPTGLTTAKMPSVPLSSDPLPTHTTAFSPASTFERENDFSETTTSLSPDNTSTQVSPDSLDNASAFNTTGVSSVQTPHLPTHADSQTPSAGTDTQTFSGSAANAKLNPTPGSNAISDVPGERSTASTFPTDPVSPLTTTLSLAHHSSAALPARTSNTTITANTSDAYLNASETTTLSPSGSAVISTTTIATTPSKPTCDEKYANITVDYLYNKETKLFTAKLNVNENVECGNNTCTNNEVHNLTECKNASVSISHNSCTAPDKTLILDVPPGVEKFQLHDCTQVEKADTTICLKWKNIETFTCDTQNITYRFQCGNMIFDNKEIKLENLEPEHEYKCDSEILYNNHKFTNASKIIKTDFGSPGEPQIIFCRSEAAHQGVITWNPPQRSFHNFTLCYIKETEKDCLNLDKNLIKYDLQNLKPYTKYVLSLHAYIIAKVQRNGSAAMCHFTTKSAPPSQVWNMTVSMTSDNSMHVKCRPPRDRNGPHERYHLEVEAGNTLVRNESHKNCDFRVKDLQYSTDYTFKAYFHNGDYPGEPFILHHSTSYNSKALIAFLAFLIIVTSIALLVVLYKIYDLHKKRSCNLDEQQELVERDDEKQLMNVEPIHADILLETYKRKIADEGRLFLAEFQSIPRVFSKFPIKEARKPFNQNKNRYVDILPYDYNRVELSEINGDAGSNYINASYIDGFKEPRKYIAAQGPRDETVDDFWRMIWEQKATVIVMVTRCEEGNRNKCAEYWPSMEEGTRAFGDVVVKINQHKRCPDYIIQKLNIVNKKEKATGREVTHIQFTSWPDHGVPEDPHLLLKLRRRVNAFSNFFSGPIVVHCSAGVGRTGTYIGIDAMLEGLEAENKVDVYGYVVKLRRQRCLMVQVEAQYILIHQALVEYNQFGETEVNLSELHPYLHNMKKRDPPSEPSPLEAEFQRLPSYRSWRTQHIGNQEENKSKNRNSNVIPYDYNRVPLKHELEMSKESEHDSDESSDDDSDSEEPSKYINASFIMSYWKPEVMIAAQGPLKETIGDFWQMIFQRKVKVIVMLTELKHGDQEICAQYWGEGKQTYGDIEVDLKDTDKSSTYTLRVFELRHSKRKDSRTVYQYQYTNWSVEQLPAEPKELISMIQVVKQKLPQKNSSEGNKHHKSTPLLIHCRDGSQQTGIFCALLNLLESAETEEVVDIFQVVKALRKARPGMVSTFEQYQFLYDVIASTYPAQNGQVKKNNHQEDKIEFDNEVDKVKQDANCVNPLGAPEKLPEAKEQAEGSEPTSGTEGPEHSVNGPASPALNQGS
Sequence of human Raf-1 Proto-Oncogene, serine/threonine Kinase (RAF1), RAF1 (gene 5894) (P04049 whole entry, looked up): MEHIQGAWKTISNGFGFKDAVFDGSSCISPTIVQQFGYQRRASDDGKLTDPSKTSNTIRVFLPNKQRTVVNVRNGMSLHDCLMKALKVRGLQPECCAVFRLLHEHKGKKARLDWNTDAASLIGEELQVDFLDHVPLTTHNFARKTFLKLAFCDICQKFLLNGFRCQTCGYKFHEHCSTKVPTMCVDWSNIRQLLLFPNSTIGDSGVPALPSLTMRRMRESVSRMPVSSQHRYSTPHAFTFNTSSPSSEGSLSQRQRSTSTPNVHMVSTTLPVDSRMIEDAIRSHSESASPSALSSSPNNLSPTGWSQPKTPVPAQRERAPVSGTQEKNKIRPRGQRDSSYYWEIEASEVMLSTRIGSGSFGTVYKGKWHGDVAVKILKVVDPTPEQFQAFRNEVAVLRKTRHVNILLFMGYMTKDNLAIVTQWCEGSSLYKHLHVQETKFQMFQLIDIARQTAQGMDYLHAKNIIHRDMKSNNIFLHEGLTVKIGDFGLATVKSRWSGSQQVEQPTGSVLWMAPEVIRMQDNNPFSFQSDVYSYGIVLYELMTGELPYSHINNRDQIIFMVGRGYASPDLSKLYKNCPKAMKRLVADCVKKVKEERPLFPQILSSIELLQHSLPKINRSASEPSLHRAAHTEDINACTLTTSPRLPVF
Sequence of human Phosphatase and Tensin Homolog (PTEN), PTEN (gene 5728) (P60484 whole entry, looked up): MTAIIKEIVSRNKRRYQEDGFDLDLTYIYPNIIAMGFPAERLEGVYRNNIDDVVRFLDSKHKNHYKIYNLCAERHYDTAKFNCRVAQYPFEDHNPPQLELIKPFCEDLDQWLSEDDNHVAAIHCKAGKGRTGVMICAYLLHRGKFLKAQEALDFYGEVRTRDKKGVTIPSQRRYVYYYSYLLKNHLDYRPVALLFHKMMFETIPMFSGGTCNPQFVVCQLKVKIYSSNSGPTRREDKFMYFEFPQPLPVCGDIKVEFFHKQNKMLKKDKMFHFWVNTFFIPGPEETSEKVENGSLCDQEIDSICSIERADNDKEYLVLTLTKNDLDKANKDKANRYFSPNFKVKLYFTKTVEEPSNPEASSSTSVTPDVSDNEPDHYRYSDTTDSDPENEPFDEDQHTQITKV

The first assay has as its target human Phosphatase and Tensin Homolog (PTEN), PTEN (gene 5728) (UniProt P60484). Description: NVS_ENZ_hPTEN: NovaScreen (NVS) Enzymatic Assay for human Phosphatase and Tensin Homolog (PTEN) (AID 2283203). In short, it runs like this: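 Cell-free recombinant human PTEN with fluorescent substrate; product separated by electrophoretic mobility shift and read by fluorescence 1 h after dosing. Primary screen in duplicate at 25 uM, actives followed in concentration series versus DMSO.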
As for `Cc1cncc(C)c1`, the outcome was inactive.

`CCC(=O)OCC=Cc1ccccc1`: the compound was classed as inactive.

One may read the AC50 as the concentration giving half of the maximal activity seen. For `CC(c1cc(C(C)(C)C)cc(C(C)(C)C)c1O)c1cc(C(C)(C)C)cc(C(C)(C)C)c1O`, the AC50 is 5.29 µM (active).

As for `CCOC(=O)[C@H](C)O`, the compound was classed as inactive.

In the case of `C#CC(O)CCC` (stereo unspecified), the AC50 was 25 µM (active).

Take `Cc1ccc(N)c([N+](=O)[O-])c1`: the AC50 was 25 µM (active).

Regarding `CCNc1nc(NC(C)(C)C)nc(OC)n1`, the call was inactive.

For `CCCCCC1=CCCC1=O`, the AC50 is 16.3 µM (active).

A further assay has as its target human Protein Tyrosine Phosphatase Non-receptor Type 2 (PTPN2), PTPN2 (gene 5771) (UniProt P17706). Description: NVS_ENZ_hPTPN2: NovaScreen (NVS) Enzymatic Assay for human Protein Tyrosine Phosphatase Non-receptor Type 2 (PTPN2) (AID 2283207). In a few lines:
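Cell-free recombinant enzyme with fluorescent substrate, product separated by electrophoretic mobility shift; read 1 h after dosing. Primary screen single concentration (25 uM) in duplicate; actives followed in concentration series; loss of signal versus DMSO.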
For `OC[C@H]1O[C@@H]2O[C@H]3[C@H](O)[C@@H](O)[C@@H](O[C@H]4[C@H](O)[C@@H](O)[C@@H](O[C@H]5[C@H](O)[C@@H](O)[C@@H](O[C@H]6[C@H](O)[C@@H](O)[C@@H](O[C@H]7[C@H](O)[C@@H](O)[C@@H](O[C@H]1[C@H](O)[C@H]2O)O[C@@H]7CO)O[C@@H]6CO)O[C@@H]5CO)O[C@@H]4CO)O[C@@H]3CO`, the result was inactive.

Regarding `COc1nc(C)nc(NC(=O)NS(=O)(=O)c2ccccc2OCCCl)n1`, the compound was classed as inactive.

On to `c1ccc2n[nH]nc2c1`, for which the compound was called inactive.

A further assay addresses human Protein Tyrosine Phosphatase Receptor Type C (PTPRC), PTPRC (gene 5788) (UniProt P08575). Description: NVS_ENZ_hPTPRC: NovaScreen (NVS) Enzymatic Assay for human Protein Tyrosine Phosphatase Receptor Type C (PTPRC) (AID 2283212). In short, it runs like this: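 Yeast-extracted human PTPRC used in a cell-free colorimetric enzyme activity read-out, 1 h after dosing. Primary screen in duplicate at 25 uM; actives rerun in concentration-response up to 50 uM, DMSO as baseline.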
Consider `NC(=O)NN=Cc1ccc([N+](=O)[O-])o1`, for which the AC50 is 11.3 µM (active).

Regarding `CC(C)c1cccc(C(C)C)c1`, the outcome was inactive.

Turning to `ClC1=C(Cl)C(Cl)(Cl)C(Cl)=C1Cl`, the AC50 was 10.9 µM (active).

Regarding `CCCCCCOCCO`, the result was inactive.

For `CCCCc1nc2cccnc2n1Cc1ccc(-c2ccccc2-c2nnn[nH]2)cc1`, the compound was classed as inactive.

As for `OC12N=C(c3ccccc3)SC1Cc1cc(Cl)ccc12` (stereo unspecified), the AC50 was 21.3 µM (active).

For the compound `CC(C)CCO`, the compound was classed as inactive.

`Nc1nc2ncc(CNc3ccc(C(=O)N[C@@H](CCC(=O)O)C(=O)O)cc3)nc2c(=O)[nH]1`: the AC50 is 15.8 µM (active).

With `Nc1nc(N)c2nc(CNc3ccc(C(=O)N[C@@H](CCC(=O)O)C(=O)O)cc3)cnc2n1`, the AC50 was 14.5 µM (active).

`CCCCCCC(=O)OCC`: the call was inactive.

On to `C[C@@H]1C[C@H]2[C@@H]3CCC4=CC(=O)C=C[C@]4(C)[C@@]3(F)[C@@H](O)C[C@]2(C)[C@@]1(O)C(=O)COP(=O)(O)O`, for which the AC50 was 15.3 µM (active).

Consider `CCCC[C@H]1CN(CC2CCOCC2)C(=O)OC12CCN(C1(C)CCN(C(=O)c3c(C)ncnc3C)CC1)CC2`, for which the outcome was inactive.

As for `CCCCC(CC)COC(=O)CC(C(=O)OCC(CC)CCCC)S(=O)(=O)O` (stereo unspecified), the AC50 is 25 µM (active).

In the case of `Cc1c(C(=O)O)c(O)cc2c1C(=O)c1c(O)c([C@@H]3O[C@H](CO)[C@@H](O)[C@H](O)[C@H]3O)c(O)c(O)c1C2=O`, the AC50 was 11.7 µM (active).

For `Nc1ccc(Nc2ccccc2)cc1`, the AC50 was 19.1 µM (active).

In the case of `Nc1ccccc1N`, the AC50 is 7.6 µM (active).

The target in another assay is human Raf-1 Proto-Oncogene, serine/threonine Kinase (RAF1), RAF1 (gene 5894) (UniProt P04049). The assay is described as follows: NVS_ENZ_hRAF1: NovaScreen (NVS) Enzymatic Assay for human Raf-1 Proto-Oncogene, serine/threonine Kinase (RAF1) (AID 2283216). In short, it runs like this:
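Cell-free recombinant kinase with specific fluorescent substrate, product separated by electrophoretic mobility shift; read 1 h after dosing. Primary screen at 25 uM in duplicate; hits then run in concentration-response up to 50 uM, fitted as loss of signal versus DMSO.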
As to `c1ccc2ncccc2c1`, the outcome was inactive.

Take `COC(=O)c1c(Cl)nn(C)c1S(=O)(=O)NC(=O)Nc1nc(OC)cc(OC)n1`: the call was inactive.

Consider `COc1ccc(/C=C/S(=O)(=O)NC(=O)c2ccc(C)cc2Cl)cc1`, for which the compound was called inactive.

With `CCOC(=O)COc1cc(-n2ncc(C(F)(F)F)c(C)c2=O)c(F)cc1Cl`, the compound was called inactive.

As to `C[C@@H]1C[C@H]2[C@@H]3CCC4=CC(=O)C=C[C@]4(C)[C@@]3(F)[C@@H](O)C[C@]2(C)[C@@]1(O)C(=O)COP(=O)(O)O`, the compound was classed as inactive.

As to `Clc1nc(Cl)c(Cl)c(Cl)c1Cl`, the compound was called inactive.

With `Cc1cc2c(cc1C(F)(F)F)N(C(=O)Nc1ccc(Oc3cccnc3C)nc1)CC2`, the AC50 was 6.86 µM (active).

The next assay deals with rat Monoamine Oxidase, MAO-A, Peripheral (MAOAP), gene 29253. The assay is described as follows: NVS_ENZ_rMAOAP: NovaScreen (NVS) Enzymatic Assay for rat Monoamine Oxidase, MAO-A, Peripheral (MAOAP) (AID 2283237). In short, it runs like this: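 Rat liver mitochondrial membranes served as the MAO-A source, with enzyme activity measured by radiometric scintillation counting 1.17 hours after dosing. Loss of signal was fitted against DMSO; primary screen used 25 uM in duplicate, follow-up used concentration series.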
As to `O=NO`, the AC50 was 33.9 µM (active).

As for `CCCN(CCC)c1c([N+](=O)[O-])cc(C(F)(F)F)c(N)c1[N+](=O)[O-]`, the result was inactive.

Regarding `CCCOC(=O)NCCCN(C)C`, the compound was classed as inactive.

For the compound `Nc1nc(N)c2nc(CNc3ccc(C(=O)N[C@@H](CCC(=O)O)C(=O)O)cc3)cnc2n1`, the AC50 was 38.7 µM (active).

As for `CCOC(=O)COc1cc(-n2ncc(C(F)(F)F)c(C)c2=O)c(F)cc1Cl`, the compound was classed as inactive.

As for `O=C(O)c1cccc(C(=O)O)c1`, the compound was classed as inactive.

Turning to `Cc1c(C(=O)O)c(O)cc2c1C(=O)c1c(O)c([C@@H]3O[C@H](CO)[C@@H](O)[C@H](O)[C@H]3O)c(O)c(O)c1C2=O`, the compound was called inactive.

For a further assay, the target named is rat Monoamine Oxidase, MAO-B, Central (MAOBC), Maob (gene 25750) (UniProt P19643). The assay is described as follows: NVS_ENZ_rMAOBC: NovaScreen (NVS) Enzymatic Assay for rat Monoamine Oxidase, MAO-B, Central (MAOBC) (AID 2283238). In short, it runs like this: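 Compounds were first tested in duplicate at 25 uM against MAO-B from rat brain tissue; those passing the inhibition threshold were retested in concentration series up to 50 uM. Radiodetection by scintillation counting at 1.17 h, analysed against DMSO baseline.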
Sequence of rat Monoamine Oxidase, MAO-B, Central (MAOBC), Maob (gene 25750) (P19643 whole entry, looked up): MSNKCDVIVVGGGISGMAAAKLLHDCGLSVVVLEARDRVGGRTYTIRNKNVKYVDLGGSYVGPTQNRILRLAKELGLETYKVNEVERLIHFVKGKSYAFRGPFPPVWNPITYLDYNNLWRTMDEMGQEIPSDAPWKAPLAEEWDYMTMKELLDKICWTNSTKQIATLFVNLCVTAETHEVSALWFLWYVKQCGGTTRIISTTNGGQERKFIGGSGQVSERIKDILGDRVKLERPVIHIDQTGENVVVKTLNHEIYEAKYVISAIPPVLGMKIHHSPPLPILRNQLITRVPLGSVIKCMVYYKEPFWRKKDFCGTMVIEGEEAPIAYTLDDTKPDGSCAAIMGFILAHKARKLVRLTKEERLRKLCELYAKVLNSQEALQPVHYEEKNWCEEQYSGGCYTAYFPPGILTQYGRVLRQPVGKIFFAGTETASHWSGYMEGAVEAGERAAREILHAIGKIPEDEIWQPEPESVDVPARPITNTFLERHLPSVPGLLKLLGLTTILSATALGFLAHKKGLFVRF
Turning to `c1ccc2ncccc2c1`, the result was inactive.

With `c1ccc2n[nH]nc2c1`, the AC50 was 25 µM (active) and the compound was called inactive.

On to `Nc1ccc(Nc2ccccc2)cc1`, for which the AC50 is 10.4 µM (active).

The test system of the next assay is rat Monoamine Oxidase, MAO-A, Central (MAOAC), gene 29253. Description: NVS_ENZ_rMAOAC: NovaScreen (NVS) Enzymatic Assay for rat Monoamine Oxidase, MAO-A, Central (MAOAC) (AID 2283243).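 Also: potency refers to inhibition seen as signal drop below DMSO baseline.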 In a few lines: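 Rat brain tissue extract served as the cell-free enzyme source; activity was measured by radiometric scintillation counting 1.5 hours after compound addition. Loss of signal relative to DMSO baseline indicated inhibition; primary screen at 25 uM in duplicate.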
With `Nc1nc(N)c2nc(CNc3ccc(C(=O)N[C@@H](CCC(=O)O)C(=O)O)cc3)cnc2n1`, the AC50 was 0.889 µM (active).

For the compound `C#CC(O)CCC` (stereo unspecified), the outcome was inactive.

`Cc1ccc(N)c([N+](=O)[O-])c1`: the AC50 was 8.62 µM (active).

The next assay addresses Voltage-dependent N-type calcium channel subunit alpha-1B (Rattus norvegicus) (UniProt Q02294). Description: NVS_IC_rCaChN: NovaScreen (NVS) Ion Channel Assay for rat Calcium Channel, Type N (CaChN) (AID 2283317).
For the compound `CC(C)c1cccc(C(C)C)c1`, the result was inactive.

Take `CC(=O)OCCC(C)C`: the result was inactive.

In the case of `C[C@@H]1C[C@H]2[C@@H]3CCC4=CC(=O)C=C[C@]4(C)[C@@]3(F)[C@@H](O)C[C@]2(C)[C@@]1(O)C(=O)COP(=O)(O)O`, the outcome was inactive.
